Many of the other results were omitted from the sample, so hits are more common in it than they were.
Algae TAG accum: inducers of TAG accumulation in Chlamydomonas, primary screen, qHTS, Chlamydomonas reinhardtii; 44,000 tested, 0.84% active; calls only at 10 µM (by protocol); AID 1159537, 2015; Nile Red fluorescence, 72 h; call rule not given here;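 note: hits raise Nile Red signal meaning more stored TAG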
Of the large screens only hits and unclear results are named; the others gave an inactive call.

O=C(CN1CCCCC1)Nc1ccccc1NC(=O)CN1CCCCC1	none
Cc1ccc(C(=O)N2CCN(c3ccc(F)cc3)CC2)cc1[N+](=O)[O-]	none
CCOc1ccc(C(=O)NCCCN(C)C)cc1	none
Cc1nc2ccccn2c1-c1csc(Nc2cccc([N+](=O)[O-])c2)n1	none
CN(C)CCCOc1ccc(Cl)cc1Br	none
CCS(=O)(=O)N1CCN(C2CCCCCCC2)CC1	Algae TAG accum active
Cn1c(SCC(=O)NCc2ccccc2)nnc1-c1ccc(C(C)(C)C)cc1	Algae TAG accum active
CC(=O)C1=C(C)NC(SCC(=O)c2cccc([N+](=O)[O-])c2)=C(C#N)C1c1ccc(Cl)cc1 (stereo not given)	none
Cc1ccc(C(=O)Nc2ccc([N+](=O)[O-])cc2)c(Cl)c1	none
Cc1cc(C)c(S(=O)(=O)N2CCN(C)CC2)cc1C	none
CCN1CCN(CC2CCCCC2)CC1	none
COc1ccc(NC2=C(N(C)C)C(=O)c3ccccc3C2=O)cc1	none
O=C(Nc1ccc(Br)cc1C(=O)O)c1cccs1	none
C=CCc1cccc(C)c1OCCCN1CCN(C)CC1	Algae TAG accum active
CCCC(=O)Nc1ccc(Cc2ccncc2)cc1	none
CN1CCN(CCCOc2ccc(Cl)cc2C(C)(C)C)CC1	none
c1cc2c(cc1CNC1CCCCC1)OCO2	none
CCc1ccccc1N(CC(=O)Nc1ccccc1C(=O)O)S(C)(=O)=O	none
COc1cc(Cl)c(C)cc1NC(=O)COc1ccccc1OC	none
Cc1cc(C(=O)NCCO)ccc1[N+](=O)[O-]	none
COc1ccccc1NC(=O)c1ccc(N(Cc2ccccc2Cl)S(C)(=O)=O)cc1	none
CCN1CCN(C(=O)c2ccc(Cl)cc2[N+](=O)[O-])CC1	none
Cc1ccc(NC(=O)CN2CCN(c3ccc(F)cc3)CC2)cc1	none
Cc1cc(-n2nc(C)cc2C)nc(N)n1	none
O=C(Nc1cccc(NC(=O)c2ccccc2Cl)c1)c1ccc([N+](=O)[O-])cc1	none
OC(COc1ccc(Cl)cc1)CN1CCc2ccccc2C1 (stereo not given)	none
O=C(CSc1nc2ccccc2s1)Nc1cc2c(cc1Br)OCCO2	none
CC(C)(Oc1ccc(Cl)cc1)C(=O)Nc1nnc(-c2ccccc2)s1	none
Cc1ccc2[nH]c3c(c2c1)CCCC3NCc1ccc(Cl)cc1 (stereo not given)	none
CC(=O)c1cccc(NC(=O)c2ccc(N(Cc3ccccc3Cl)S(C)(=O)=O)cc2)c1	none
O=[N+]([O-])c1ccc(S(=O)(=O)N2CCN(Cc3cc(Br)ccc3O)CC2)cc1	none
CC(C)=CCC[C@H](C)CCN1CCN(C)CC1	Algae TAG accum active
CC(C)(Oc1ccc(Cl)cc1)C(=O)N1CCN(c2ccc(F)cc2)CC1	Algae TAG accum active
COCC(C)NC1C2CC3CC(C2)CC1C3 (stereo not given)	none
COC(C#CC(C)(C)N(C)C)(c1ccccc1)c1ccccc1	none
Cc1ccccc1Nc1cccc2nccnc12	none
O=C(CCC1CCCCC1)NCc1ccc2c(c1)OCO2	none
O=C(Nc1ccccc1F)c1ccc(Br)cc1	none
COc1ccc(CNCc2ccccc2OC)cc1Br	none
COc1ccc(CCNC(=O)c2ccc(N3CCOCC3)c([N+](=O)[O-])c2)cc1OC	none
Clc1ccc(OCCCCN2CCCC2)c(Br)c1	Algae TAG accum active
O=S(=O)(c1ccc(Cl)cc1)N1CCN(C2CCCC2)CC1	none
Cc1ccc(C(C)C)c(OCC(=O)Nc2ccc(F)cc2F)c1	none
c1ccc(CN2CCC(N3CCN(C4CCCC4)CC3)CC2)cc1	none
Cc1cc(I)ccc1S(=O)(=O)NCCCN1CCOCC1	Algae TAG accum active
CCOc1ccc(C(=O)NCCC(=O)O)cc1	none
CCOc1c(Cl)cc(C(=O)Nc2cccc([N+](=O)[O-])c2)cc1Cl	Algae TAG accum active
COc1cccc(NC2=C(N(C)C)C(=O)c3ccccc3C2=O)c1	Algae TAG accum active
CC1CCCCN1S(=O)(=O)c1ccc(NC(=O)c2ccc(Cl)cc2Cl)cc1 (stereo not given)	Algae TAG accum active
Nn1c(SCC(=O)NC23CC4CC(CC(C4)C2)C3)nnc1-c1ccc(Cl)cc1Cl	Algae TAG accum active
O=C(Nc1ccc(Cc2ccncc2)cc1)c1ccc([N+](=O)[O-])cc1Cl	Algae TAG accum active
COc1ccccc1N1CCN(C2CCN(C3CCC(c4ccccc4)CC3)CC2)CC1 (stereo not given)	none
CC(C)(C)c1csc(NC(=O)c2ccc(N3CCOCC3)c([N+](=O)[O-])c2)n1	Algae TAG accum active
Cc1cc(C)nc(NS(=O)(=O)c2ccc(NC(=O)c3ccc([N+](=O)[O-])cc3)cc2)n1	none
OCCN1CCN(C2CCCCCCC2)CC1	none
Cc1ccc(C(=O)Nc2cccc(NC(=O)c3ccc(Cl)cc3Cl)c2)cc1[N+](=O)[O-]	none
C=CCc1cc(C)ccc1OCCCCN1CCCC1	none
Clc1cc(Br)ccc1OCCOCCN1CCOCC1	Algae TAG accum active
CCCCOc1ccc(OCC(=O)NN)cc1	none
CC(NC(=O)c1ccccc1Br)C1CC2CCC1C2 (stereo not given)	none
OC1CCN(Cc2cccc(Oc3ccccc3)c2)CC1	none
COc1ccc(C(=O)N2CCC(C(=O)NCc3ccc(Cl)cc3)CC2)cc1OC	none
COc1ccc(-c2ncnn2-c2sc3c(c2C#N)CCCC3)cc1OC	none
CC(C)Oc1ccc(C(=O)Nc2ccccc2C(N)=O)cc1	none
Fc1ccccc1N1CCN(CC2CCCCC2)CC1	Algae TAG accum active
COc1ccccc1N1CCN(C2CCN(Cc3c[nH]c4ccccc34)CC2)CC1	none
Cc1c(Cl)ccc(S(=O)(=O)NCCN2CCOCC2)c1Cl	none
COc1ccccc1N1CCN(C(=O)Nc2ccccc2Cl)CC1	none
c1cnc(N2CCCCCC2)cn1	none
O=C(Nc1cc(Cl)c(Cl)cc1Cl)c1ccccc1F	none
COc1cc(OC)cc(C(=O)N2CCN(C(=O)C(c3ccccc3)c3ccccc3)CC2)c1	none
COc1cc(NC(=O)C(Cl)Cl)c(OC)cc1Cl	Algae TAG accum active
O=C(Nc1ccc(-c2nc3ncccc3o2)cc1)c1cccc(Cl)c1	none
CSCCC(C(=O)Nc1ccc(Br)cc1)N1C(=O)c2ccccc2C1=O (stereo not given)	none
O=C(CC(c1ccccc1)c1ccccc1)N1CCN(c2ccc([N+](=O)[O-])cc2)CC1	none
N#CC1=C(N)OC2=C(C(=O)CC(c3ccccc3)C2)C1c1ccccc1Cl (stereo not given)	none
Cc1ccc(C)c(NC(=O)CCc2ccccc2)c1	none
COc1ccccc1N1CCN(C2CCN(Cc3cccc(Cl)c3)CC2)CC1	Algae TAG accum active
CCC(CC)C(=O)Nc1ccc(OC)cc1	none
Cc1cc(OCC(=O)Nc2ccc([N+](=O)[O-])cc2)cc(C)c1Br	none
CCCOc1ccc(Br)cc1C1C2=C(CCCC2=O)NC2=C1C(=O)CCC2	none
COc1cccc(N(CC(=O)Nc2cccc([N+](=O)[O-])c2)S(=O)(=O)c2ccccc2)c1	none
Fc1ccccc1CSc1nnc(-c2ccncc2)n1-c1ccccc1	none
Cc1c(NC(=O)c2ccc(Cl)cc2Cl)c(=O)n(-c2ccccc2)n1C	none
CC(=O)Nc1nc(-c2c(F)c(F)c(F)c(F)c2F)cs1	none
CC1CCN(S(=O)(=O)c2ccc(Cl)c(C(=O)Nc3cccc([N+](=O)[O-])c3)c2)CC1	none
C=CCSc1nc(O)c(CC)c(=O)n1CC=C	none
C=CCSc1nnc(-c2ccccc2)n1-c1ccccc1	none
O=C1CC(=O)N2N=C(Cc3ccccc3)SC2=N1	none
O=C(c1c(F)c(F)c(F)c(F)c1F)N1CCN(c2ccc(Cl)cc2)CC1	none
CC(=O)Nc1ccc(S(=O)(=O)N2CCN(C(C)C)CC2)cc1	none
O=C(COc1ccccc1[N+](=O)[O-])Nc1ccc2c(c1)Cc1ccccc1-2	none
CC1CN(CCO)Cc2ccc(Cl)cc21 (stereo not given)	none
Cc1ccc(Cl)cc1NC(=O)C1CC=CCC1C(=O)O (stereo not given)	none
COc1cccc(OC)c1C(=O)N1CCN(C(=O)CCC2CCCC2)CC1	none
Cc1ccc(C)c(N2CCN(C3CCc4ccccc4C3)CC2)c1 (stereo not given)	Algae TAG accum active
O=C(Nc1cccnc1)c1ccc(S(=O)(=O)c2ccc(Cl)cc2)cc1	Algae TAG accum active
Cc1ccc(C(C)C)cc1OCCCN1CCNCC1	none
